Reference: PubChem BioAssay (NCATS)
Records with an inconclusive call do not appear. A number with no mark means an inactive call. Active and inactive are the calls of the source. Calls follow the shape of the dose curve; as a rule, active = well fitted inhibition curve with a large enough effect; inconclusive = small, poorly fitted or top-dose-only effect; inactive = flat fitted curve, though single readings scatter.

tested on: CRL-7250; assay: Cytotoxic Profiling of Annotated Libraries Using Quantitative High-Throughput Screening (AID 1296008); details: Five cell lines viability, CellTiter-Glo ATP luminescence, 48-72 h; max response: hits give low values; also: nearly all actives have a fitted effect of over 60% in size
Summary of the method: (§1)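 Compounds were pin-transferred onto cells and incubated 48 or 72 hr at 37 degree Celsius, 95% humidity. CellTiter-Glo was added, plates sat 10 min at room temperature, then ATP-coupled luminescence was imaged as the viability read-out.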
% is scaled to controls: 0 for no effect and ±100 for the full control effect.

| Compound | max response | outcome |
| --- | --- | --- |
| CCCOc1ccc(S(=O)(=O)N2CCN(CCO)CC2)cc1-c1nc2c(CCC)cn(CC)c2c(=O)[nH]1 | -15% | – |
| CN1CCN(C2=Nc3ccccc3Nc3ccc(OS(=O)(=O)C(F)(F)F)cc32)CC1 | – | inactive |
| CCOc1ccc(CCNC(=O)c2cc3sc(Cl)cc3n2C)cc1OCC | -5.08% | – |
| NS(=O)(=O)c1ccc(NC(=O)Nc2ccc(F)cc2)cc1 | – | inactive |
| O=C(Nc1cccnc1)c1cc(-c2ccnc(F)c2)ccc1OCc1ccccc1 | -1.07% | – |
| Cc1cc(C)c(-n2cc(C)c3c(Cl)nc(C)nc32)c(C)c1 | -11.1% | – |
| Cc1cc(C)c(S(=O)(=O)n2cc(C)cc2C)c(C)c1 | -3.09% | – |
| O=C(c1ccc(OC(F)F)c(C#Cc2ccccn2)c1)N1Cc2cccnc2C1 | 4.31% | – |
| CC1=C(C(=O)Nc2cc(Cl)ccc2Cl)C(c2ccco2)C2=C(CCCC2=O)N1 (configuration not stated) | -1.05% | – |
| COc1ccc2c(NC(=O)Nc3cccc(C(F)(F)F)n3)ccnc2c1 | -17.8% | – |
| CC[C@H](C)/C=C(C)/C=C/C1=CC2=CC(=O)[C@]3(C)OC(=O)[C@@H](C(C)=O)[C@@H]3C2=CO1 | -1.79% | – |
| C=C1C(=O)O[C@@H]2[C@H]1CC[C@H](C)[C@]1(CCC(=O)O1)C2(C)O (some centres not stated) | -3% | – |
| CN1CCN(c2ccc(-c3cccc(CN4CCOCC4)c3)cc2NC(=O)c2c[nH]c(=O)cc2C(F)(F)F)CC1 | -6.65% | – |
| CC(C)OC(=O)N1CCC(Oc2ncnc3c2cnn3-c2ccc(S(C)(=O)=O)cc2F)CC1 | – | inactive |

tested on: HaCat; assay: as above; details: Five cell lines viability, CellTiter-Glo ATP luminescence, 48-72 h; max response: hits give low values
Summary of the method: as §1

| Compound | outcome |
| --- | --- |
| COc1ccc(S(=O)(=O)Nc2cc(Cl)cc(Cl)c2OC)cc1N1CCNCC1 | inactive |
| CC(=O)O[C@H]1[C@@]2(O)C[C@H](C)[C@H](OC(=O)c3ccccc3)[C@@H]2[C@@H](OC(=O)CO)[C@]2(OC(C)=O)C[C@H]3C(=O)C(C)(C)C[C@@H]3[C@@]1(C)[C@H]2OC(C)=O | inactive |
| COc1ccc2cc(-c3cc(-c4cc(Cl)cc(Cl)c4)nn3C(C)c3ccc(C(=O)NCCC(=O)O)cc3)ccc2c1 (configuration not stated) | inactive |
| CCCCC1CCC(c2nc(-c3ccncc3)no2)CC1 (configuration not stated) | inactive |
| CC(C)CCCCC(=O)N[C@@H](CO)C(=O)N[C@@H](CC(C)C)C(=O)[C@@]1(CO)CO1 | inactive |
| COc1ccc(NC(=O)c2ccc(-c3ccc(C(=N)N)cc3C)cc2)cc1N1CCN(C)CC1 | inactive |
| CC(C)(Cc1nc(-c2ccc(O)cn2)no1)C(=O)NC1=C(C(=O)O)CCCC1 | inactive |
| CCCN(CCc1ccsc1)C1CCc2c(O)cccc2C1 (configuration not stated) | inactive |
| CCn1c(=O)n([C@H]2CCCN(c3nccc(-c4cc5ccccc5o4)n3)C2)c2ccccc21 | inactive |
| CC(=O)OC1CC(C)(C(=O)O)CC2C3=CC(=O)C4C5(C)CCC(OC6OC(C(=O)O)C(O)C(O)C6OC6OC(C(=O)O)C(O)C(O)C6O)C(C)(C)C5CCC4(C)C3(C)CCC12C (configuration not stated) | inactive |
| COC1=CC(=O)C=C(C)C12Oc1c(Cl)c(OC)cc(OC)c1C2=O (configuration not stated) | inactive |
| O=C(Nc1ccn(Cc2ccc(O)cc2C(F)(F)F)n1)c1c(F)cccc1F | inactive |
| Cc1cccc(N2CCN(C(=O)c3cc(S(=O)(=O)N(C)C)ccc3N3CCCC3)CC2)c1C | inactive |
| COC(=O)c1ccnc(-c2cc(C(=O)Nc3ccc(C4(N)CC4)cc3)ccn2)c1 | inactive |
| COc1ccc(CCO[C@@H]2O[C@H](CO[C@H]3OC[C@](O)(CO)[C@H]3O)[C@@H](OC(=O)/C=C/c3ccc(O)c(O)c3)[C@H](O[C@@H]3O[C@@H](C)[C@H](O)[C@@H](O)[C@H]3O)[C@H]2O)cc1OC | inactive |
| CC(C)(C)c1ccc(C(=O)Nc2cn3cc(-n4ccnc4)ccc3n2)cc1 | inactive |
| C[C@@H](NC(=O)C(=O)c1c[nH]c2ccc([N+](=O)[O-])cc12)c1ccccc1 | inactive |
| COc1ccc(NC(=O)c2ccc(-c3ccc(-c4nnc(C)o4)cc3C)cc2)cc1N1CCN(C)CC1 | inactive; activator |
| C=C1C(=O)OC2CC(C)C(CCC(C)O)=CCC12 (configuration not stated) | inactive |
| CC(C)Nc1nc(Nc2ccccc2)nc(-c2ccccc2)n1 | inactive |
| O=C(NCCCNc1nc(Nc2cccc(CN3CCOCC3)c2)ncc1C1CC1)C1CCC1 | inactive |
| Cc1cc2c(N3CCCC3)nc(N3CCCC3)nc2n1C | inactive |
| Cc1cc(OCCCS(C)(=O)=O)cc(C)c1-c1cccc(COc2ccc(C3=CC(=O)NS3=O)cc2)c1 (configuration not stated) | inactive |
